Measurements: PubChem BioAssay (NCATS)
Inconclusive results are not listed. The source made the active and inactive calls. The call rests on the fitted dose curve; in most records, active means well fitted curve in the direction sought with a large enough effect; inconclusive means small, poorly fitted or top-dose-only effect, or another doubt; inactive means no such curve, though single readings can be large; an effect the other way counts as inactive or inconclusive.

What was measured:
[1] = system: HACAT; assay: qHTS assay to identify novel small-molecules to repurpose for Merkel cell carcinoma treatment (AID 1296009); conditions: MCC and control cell lines, CellTiter-Glo viability, 72 h; at 44.8 µM (top of the series) unless noted; further: nearly all actives have a fitted effect of over 60% in size
In short: (§1)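 Viability readout: ATP luminescence (CellTiter-Glo) after 72 hr drug exposure at 37 degree celsius. Dose-response format was 8 points for NPC and 11 points for MIPE; data normalized to in-plate controls.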

[2] = system: HEK293T; assay: as above; conditions: MCC and control cell lines, CellTiter-Glo viability, 72 h; series mostly up to 44.8 µM
In short: as §1

[3] = system: NIH3T3; assay: as above; conditions: MCC and control cell lines, CellTiter-Glo viability, 72 h; at 44.8 µM (top of the series) unless noted
In short: as §1

[4] = system: C33A; assay: Primary qHTS to identify gynecologic anti-cancer compounds using libraries of approved drugs and bioactive compounds (AID 1345084); conditions: Gynecologic cancer cell panel viability, ATPlite luminescence, 48 h; series mostly up to 57.5 µM; further: nearly all actives have a fitted effect of over 55% in size
In short: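 ATP-based viability (ATPlite), 1,000 cells/well, 16 h pre-incubation, 48 h compound at 37 C, 5% CO2, 15 min RT before read.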

Measured: Potency

C/C=C/C1=CC2=C(CO1)C(=O)[C@](C)(O)[C@H](OC(=O)c1c(O)cc(OC)c(O)c1C)C2
inactive: [1] inactive [at 17.4 µM] | [2] | [3] inactive [at 17.4 µM] | [4]

COc1ccc2c(c1)OC[C@]1(O)c3cc4c(cc3O[C@H]21)OCO4
inactive: all assays above

CC(NC(=O)CC(=O)O)c1nc2ccccc2c(=O)[nH]1 (stereo unspecified)
inactive: all assays above

C[C@@H]1CC[C@]2(C(=O)O[C@@H]3O[C@H](CO)[C@@H](O)[C@H](O)[C@H]3O)CC[C@]3(C)C(=CCC4[C@@]5(C)C[C@@H](O)[C@H](O)C(C)(C)C5CC[C@]43C)C2[C@]1(C)O (stereo partly specified)
inactive: [1] inactive [at 17.4 µM] | [2] | [3] inactive [at 17.4 µM] | [4]

COc1ccc(C(=O)O[C@H]2CC(C)=CC[C@@]3(C)[C@@H](OC(C)=O)C[C@@](O)(C(C)C)[C@H]23)cc1
inactive: [1] inactive [at 17.4 µM] | [2] | [3] inactive [at 17.4 µM] | [4]

CC(NCc1ccc(OCc2cccc(F)c2)cc1)C(N)=O (stereo unspecified)
inactive: all assays above

O=C1Nc2ccc(O)cc2O[C@H]1O[C@@H]1O[C@H](CO)[C@@H](O)[C@H](O)[C@H]1O
inactive: all assays above

C=CC(C)(C)C12CC3C(=O)NC(Cc4cnc[nH]4)C(=O)N3C1Nc1ccccc12 (stereo unspecified)
inactive: all assays above

COc1cc([C@H]2OC[C@@H]3[C@@H](c4ccc(O[C@@H]5O[C@H](CO)[C@@H](O)[C@H](O)[C@H]5O)c(OC)c4)OC[C@]23O)ccc1O
inactive: [1] inactive [at 17.4 µM] | [2] | [3] inactive [at 17.4 µM] | [4]
